Data published in PubChem BioAssay AID2417 (National Center for Advancing Translational Sciences (NCATS), 2010).
About 4,300 (3.1%) of roughly 140,000 compounds were called active. Inconclusive results (about 21%) are left out. This is one part of a sample in which actives are shown more often than they occur. A number with no mark means an inactive call.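 How the source made its calls: active means readout at or below -70, meaning at least 70% loss of cells showing the perinucleolar compartment, a nuclear body marking cancer cells; inconclusive means readout between -30 and a set limit; inactive means the rest.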

Assay: High Content Assay for Compounds that inhibit the Assembly of the Perinucleolar Compartment;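 further: plate controls were DMSO wells for no effect and camptothecin positive control wells for full effect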
Details: PC3M PTB-GFP, PNC prevalence imaging, 16 h; at 10 µM; hits give low values
Procedure, shortened: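 Read-out is percentage of cells bearing a perinucleolar compartment, from automated 20x imaging of fixed, Hoechst-stained PC3M PTB-GFP cells. Cells were seeded 4 h, then exposed 16 h to compound (23 nl of library stock) in duplicate plates.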

| SMILES | activity change (PNC), negative = inhibition |
| --- | --- |
| CC(Sc1nnc2c(n1)C1CCC2(C)C1(C)C)C(=O)Nc1ccccc1 (stereo unspecified) | 11.5% |
| COc1ccccc1N1CCN(C(=O)C(=O)N/N=C/c2ccccc2F)CC1 | -114% (active) |
| Cc1cccc(N2CCN(C(=O)c3ccccc3NC(=O)C3CCCCC3C(=O)O)CC2)c1 (stereo unspecified) | 0.826% |
| CC1CCCN(CCOCCOc2ccccc2-c2ccccc2)C1 (stereo unspecified) | 40% |
| CNc1nc(SC)nc(N(C#N)CC(=O)OC)n1 | -100% (active) |
| CCCCC(=O)Nc1ccc(C(=O)NCCCn2ccnc2)cc1 | 40.1% |
| COc1ccc(C(=O)ON=C2c3ccccc3-c3ccccc32)cc1OC | 2.98% |
| Cc1cc(Oc2ccc(Cl)cc2)nc(SCC(=O)c2ccccc2)n1 | 16.7% |
| COc1cc(OC)cc(-c2nc3ccccc3c(=O)n2NC(=O)c2cccnc2Cl)c1 | -30% |
| CCOC(=O)c1c(NC(=O)CCl)sc(C(=O)N(CC)CC)c1C | 4.89% |
| COc1ccc(OCC(=O)Nc2nnc(-c3ccco3)s2)cc1 | -113% (active) |
| CCOC(=O)C1CCN(Cc2coc3ccc(Cl)cc3c2=O)CC1 | -80.9% (active) |
| CCCC(NC(=O)c1ccco1)c1nc2ccccc2[nH]1 (stereo unspecified) | 16.4% |
| O=C(COc1ncnc2c(Cl)cc(Cl)cc12)N1CCN(S(=O)(=O)c2ccccc2)CC1 | 25.7% |
| O=C(CC(NS(=O)(=O)c1ccc(Cl)cc1)c1ccco1)NC1CCCC1 (stereo unspecified) | -84.2% (active) |
| O=C(NCCN=C1NS(=O)(=O)c2ccccc21)c1ccc(S(=O)(=O)N2CCOCC2)cc1 | -5.59% |
| CCCCOc1ccc(C(=O)NCC(=O)OCC(=O)N2CCN(S(=O)(=O)c3ccc(C)cc3C)CC2)cc1 | 24.8% |
| CCN(CC)S(=O)(=O)c1ccc2[nH]cc(C(=O)NCCc3ccccc3)c(=O)c2c1 | -4.74% |
| CC1CCc2sc(C(=O)N/N=C/C3CCCCC3)cc2C1 (stereo unspecified) | -24% |
| CCOC(=O)/C(=N\Nc1cc(Cl)ccc1Cl)N1CCN(C)CC1 | -27.3% |
| COc1cccc(/C=N/Nc2ncc(C(F)(F)F)cc2Cl)c1O | -85.6% (active) |
| O=C1OC(OC(=O)c2ccccc2Br)C(N2CCOCC2)=C1Cl (stereo unspecified) | 84.2% |
| O=C(Nc1ccccc1)c1ccc2c(c1)OCO2 | 16.1% |
| Nc1nc(SCC(=O)NN(c2ccccc2)c2ccccc2)n[nH]1 | 8.76% |
| COc1ccc(-c2csc(NC(=O)COC(=O)c3ccc(Br)o3)n2)cc1 | -8.03% |
| CS(=O)(=O)N(CC(=O)N1CCN(Cc2ccc3c(c2)OCO3)CC1)c1ccc2c(c1)OCO2 | -4.43% |
